According to PubChem BioAssay (EPA / NIEHS):
Inconclusive results are not listed. Calls of active or inactive are those of the source. Rule for the calls: active = hit-call score of the fitted dose curve at least 0.9, where 1 is the maximum; inconclusive = response in the unintended direction; inactive = score below 0.9.

Molecular target: Estrogen receptor (Homo sapiens) (UniProt P03372)
Experiment: CCTE_Deisenroth_AIME_384WELL_LUC_Active: CCTE's 384-well Estrogen Receptor Transactivation Assay with AIME metabolic competence (ERTA luciferase; metabolism positive), Deisenroth Lab (AID 2284030)
Description: CCTE_Deisenroth_AIME_384WELL (AIME metabolism assay) is a cell-based, single-readout assay that uses VM7Luc4E2, a human mammary gland/breast cell line, with measurements taken at 24 hour after chemical dosing in a 384-well plate.CCTE_Deisenroth_AIME_384WELL_LUC_Active is one of four assay components measured or calculated from the CCTE_Deisenroth_AIME_384WELL assay. It is designed to make measurements of luciferase induction, a form of inducible reporter, as detected with bioluminescence signals by luciferase-coupled ATP quantitation technology.CCTE_Deisenroth_AIME_384WELL_LUC_Active is a component of the CCTE_Deisenroth_AIME_384WELL assay that measures the effect of retroftting the VM7Luc ERTA assay with the Alginate Immobolization of Metabolic Enzymes (AIME) metabolism method. AIME is optimized to impart phase I hepatic metabolism using phenobarbital/beta-naphthoflavone induced hepatic S9 from male Sprague Dawley rats. Parent chemicals are incubated for 2 hours in the AIME assay prior to transfer to the VM7Luc ERTA assay plate. […] This endpoint evaluates reporter induction in metabolism positive mode. Using a type of inducible reporter in VM7Luc cells, gain-of-signal activity can be used to understand changes in the reporter gene as they relate to xenobiotic metabolism and the gene ESR1. This assay endpoint, CCTE_Deisenroth_AIME_384WELL_LUC_Active, was analyzed in the positive analysis fitting direction relative to 17beta-estradiol as the positive control in the ERTA assay. To generalize the intended target to other relatable targets, this assay endpoint is annotated to the nuclear receptor intended target family, where the subfamily is steroidal.
The AIME procedure consists of a preparative "pre-stamping" step using a barium chloride/poly-L-lysine (PLL) solution followed by "stamping" the lid in alginate-hepatic S9 (metabolism positive) or alginate-water (metabolism negative) to form microspheres. Once stamping is completed, the AIME lids are placed in duplicate microplates (metabolism positive or negative) containing chemical solutions and incubated for two hours to facilitate metabolic reactions. The conditioned medium, containing parent chemical or metabolites, is then transferred to the cell-based VM7Luc Estrogen Receptor Transactivation Assay (ERTA) for 24 hours. A typical experimental design tests a 10-point concentration series (0.002 - 200 uM) for 8 compounds (96-well format)1 or 32 compounds (384-well format)2 in single technical replicate. AIME assay controls include trans-stilbene (bioactivated control) and ethylparaben (bioinactivated control). ERTA assay plate controls include 17-beta estradiol (positive control) and DMSO (solvent control). Experiments typically comprise a minimum of four experimental replicates (n=4).

Chain of Estrogen receptor (Homo sapiens) (P03372 whole entry, looked up): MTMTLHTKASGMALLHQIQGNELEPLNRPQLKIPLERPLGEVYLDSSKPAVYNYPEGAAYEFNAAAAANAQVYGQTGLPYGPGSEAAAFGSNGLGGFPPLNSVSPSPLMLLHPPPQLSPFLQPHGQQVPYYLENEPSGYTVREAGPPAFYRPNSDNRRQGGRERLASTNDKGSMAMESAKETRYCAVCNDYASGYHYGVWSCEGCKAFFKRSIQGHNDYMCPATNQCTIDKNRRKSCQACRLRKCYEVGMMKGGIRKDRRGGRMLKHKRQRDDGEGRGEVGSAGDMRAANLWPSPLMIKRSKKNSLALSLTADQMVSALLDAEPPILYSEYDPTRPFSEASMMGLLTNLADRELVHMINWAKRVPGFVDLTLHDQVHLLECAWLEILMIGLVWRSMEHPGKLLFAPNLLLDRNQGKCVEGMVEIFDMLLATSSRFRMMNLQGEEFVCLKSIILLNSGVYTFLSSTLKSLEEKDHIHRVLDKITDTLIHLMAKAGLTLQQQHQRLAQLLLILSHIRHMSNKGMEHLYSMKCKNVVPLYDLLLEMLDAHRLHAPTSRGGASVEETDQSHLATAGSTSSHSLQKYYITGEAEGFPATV

Structure (SMILES)	outcome	AC50
CCOc1cccc(C2(N3CCN(c4ccccc4)CC3)CCC(C)CC2)c1 (stereo not given)	inactive	
C[N+](C)(C)CC1CO1 (stereo not given)	inactive	
OCCCBr	inactive	
[O-][Cl+]O	inactive	
OCCOCCO	inactive	
Cc1ccc([N+](=O)[O-])cc1	inactive	
O=C(Oc1ccc(Br)cc1)N1CCN2CCC1CC2	inactive	
CCCCCOC(=O)c1ccccc1C(=O)OCCCCC	inactive	
O=C(Nc1ccccc1)c1ccccc1I		38.4 µM (active)
CNC(=O)Oc1cccc2c1OC(C)(C)C2		100 µM (active)
